CYP2C9 act: activators of human CYP2C9; P11712; 1.4% of 96,000 active; activation factor at 5 µM; recombinant CYP2C9, luciferin-H conversion, luminescence; hits give high values; factor 1 = untreated enzyme, 0 = blocked;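 active means activation factor of 2 or more for CYP2C9 at a 5 µM dose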
CYP2C19 inh: inhibitors of human CYP2C19. CYP2C19 Supersomes, luciferin-H EGE luminescence, 30 min. inhibition, % at 5 µM. 21% of 96,000 active;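 active means CYP2C19 inhibition above a set limit at 5 µM in the primary screen, cut at about 50% in these data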
Target sequence (P33261 whole entry, looked up): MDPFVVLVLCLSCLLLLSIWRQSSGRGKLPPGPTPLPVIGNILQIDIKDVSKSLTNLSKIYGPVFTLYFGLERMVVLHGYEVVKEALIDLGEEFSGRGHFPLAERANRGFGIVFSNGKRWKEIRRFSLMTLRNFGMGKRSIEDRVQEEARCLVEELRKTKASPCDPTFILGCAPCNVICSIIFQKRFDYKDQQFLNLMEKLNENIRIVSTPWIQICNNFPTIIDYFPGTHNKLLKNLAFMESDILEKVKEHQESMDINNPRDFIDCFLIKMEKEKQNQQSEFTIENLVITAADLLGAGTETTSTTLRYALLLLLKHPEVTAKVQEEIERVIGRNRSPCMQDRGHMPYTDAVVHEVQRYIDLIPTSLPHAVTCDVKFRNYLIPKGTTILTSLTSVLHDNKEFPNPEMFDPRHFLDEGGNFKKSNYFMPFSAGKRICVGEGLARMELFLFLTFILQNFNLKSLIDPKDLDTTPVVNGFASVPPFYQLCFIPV
CD11b adhes inh: inhibitors of human CD11b/CD18 binding to fibrinogen. P05107+P11215. K562 CD11b/CD18 adhesion to fibrinogen, ATPlite luminescence; Mn2+ added to activate the integrin. inhibition, % at 10 µM. 0.54% of 93,000 active;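 active means primary inhibition of 50% or more at 10 µM, then 40% or more on retest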
CYP2C19 act: activators of human cytochrome P450 2C19; P33261; recombinant CYP2C19, luciferin-H EGE luminescence; hits give high values; 0 = fully inhibited enzyme, 1 = untreated enzyme; activation factor at 5 µM; 96,000 tested, under 10 active; AID 1025;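 active means activation factor of at least 2 at 5 µM in the primary screen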
CYP2C9 inh: human CYP2C9 inhibition. P11712. CYP2C9 Supersomes, luciferin-H conversion, luminescence. inhibition, % at 5 µM. 20% of 96,000 active. AID 777;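 active means blocking of liver enzyme CYP2C9 beyond about 50% at 5 µM, limit read from the data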
CD11b adhes enh: enhancers of human CD11b/CD18 binding to fibrinogen | 0.07% of 93,000 active | activation, % at 10 µM | AID 1499 | K562 CD11b/CD18 adhesion to fibrinogen, ATPlite luminescence;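 active means 10 µM primary screen giving 50% or more activity, confirmed by 40% or more on retest at that dose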
Each line names hits and unclear results; the compound was inactive in the other large screens. An excerpt weighted towards active compounds, which were near 28% of everything screened.

Cc1ccc(C)c(N2C(=O)CN=C2Nc2ccccc2Cl)c1	none
CCCCOC(=O)Cn1c(=O)n(CC(=O)OCCCC)c2ccccc21	CYP2C9 inh 50
O=C(OCCCN=C1NS(=O)(=O)c2ccccc21)c1ccccc1F	none
O=C(COC(=O)C1CCC1)Nc1ccc(Oc2ccccc2)cc1	CYP2C19 inh 55
CC(=O)Nc1ccc(OCC(O)CN2C(C)(C)CC(O)CC2(C)C)cc1 (configuration not stated)	none (no result: CYP2C9 act, CYP2C19 inh, CYP2C19 act, CYP2C9 inh)
COc1ccc(OC)c(C2C(C(N)=O)=C(C)Nc3nc(CCCO)nn32)c1 (configuration not stated)	none
CC(C)CCNC(=O)Cn1c(=O)oc2cc(S(=O)(=O)N3CCc4ccccc43)ccc21	CYP2C9 inh 83
O=S(=O)(c1ccccc1)c1nc(-c2cccs2)oc1NCC1CCCO1 (configuration not stated)	none
COc1ccc(Cl)c(Cn2c(NCCCO)nc3c2c(=O)n(C)c(=O)n3C)c1	none
CC(C)(C)OC(=O)N1CC=C2C(C#N)=C(N)C(C#N)(C#N)C(c3cccs3)C2C1 (configuration not stated)	CYP2C9 inh 60
COc1ccc(CN(C)CC(=O)Nc2ccc(Cl)cc2C(F)(F)F)c(OC)c1	none (no result: CYP2C9 act, CYP2C19 inh, CYP2C19 act, CYP2C9 inh)
Cc1ccc(C)c(/C(O)=C2\C(=O)C(=O)N(CCCn3ccnc3)C2c2ccncc2)c1 (configuration not stated)	CYP2C9 inh 53.1 (no result: CD11b adhes inh, CD11b adhes enh)
Cn1ncc2cc(NC(=S)NC(=O)c3ccccc3)ccc21	none (no result: CD11b adhes inh, CD11b adhes enh)
CCCCNC(=O)CC1Nc2ccccc2NC1=O (configuration not stated)	none
CC(=O)c1ccc(NC(=O)C2CCCN2S(=O)(=O)c2ccc(C)cc2)cc1 (configuration not stated)	none
Cc1ccccc1C(=O)Oc1ccc(Br)cc1C(=S)N1CCCC1	CYP2C19 inh 52.0
COc1ccc2c(c1)c(C(O)CN1CCN(Cc3ccc4c(c3)OCO4)CC1)c(C)n2C (configuration not stated)	none
Cn1c(SCC(=O)O)nnc1C1CCCCC1	none
Cc1cccc(Nc2nc(N)nc(CN3CCN(c4ccccc4)CC3)n2)c1	CYP2C19 inh 53, CYP2C9 inh 67
Cc1ccc2[nH]c(SCC(=O)N3CCOCC3)nc2c1C	CYP2C19 inh 81.0
Cc1ccc(CNC(=O)CSc2ncccn2)cc1	CYP2C19 inh 77.3
CC(=O)c1cccc(NC(=O)COc2ccc(S(=O)(=O)N3CCCCC3)cc2)c1	CYP2C19 inh 66.6, CYP2C9 inh 67.4
O=C(Cc1ccccc1)N1CCN(C(=O)c2cccs2)CC1	CYP2C19 inh 81
CS(=O)(=O)N(CC(=O)NCCSc1ccccc1)c1ccc2c(c1)OCO2	CYP2C19 inh 76.0, CYP2C9 inh 63.8
CCOC(=O)C1=C(C)OC(N)=C(C#N)C1c1cc(Cl)c(OCC(N)=O)c(OC)c1 (configuration not stated)	CYP2C9 inh 89
CN(C)c1ccc(-c2noc(-c3ccccc3O)n2)cc1	none
Cc1nn(-c2ccccc2)c(N2CCCC2)c1/C=N/n1cnc2scc(-c3ccccc3)c2c1=O	none
CCOC(=O)C1=NNC2C(=O)N(C3CCCCC3)C(=O)C12 (configuration not stated)	none
CC(NC(=O)COC(=O)Cc1ccsc1)C1CC2CCC1C2 (configuration not stated)	CYP2C19 inh 91.9
COc1ccc(C2CC(=O)C(C=NCCN3CCOCC3)=C(O)C2)cc1 (configuration not stated)	none (no result: CYP2C9 act, CYP2C19 inh, CYP2C19 act, CYP2C9 inh)
COc1ccc(S(=O)(=O)NCC(c2cccnc2)N2CCN(c3ccccc3OC)CC2)cc1C (configuration not stated)	CYP2C19 inh 73.5 (no result: CD11b adhes inh, CD11b adhes enh)
COCCCn1c(-c2ccc(Cl)cc2)n[nH]c1=S	CYP2C19 inh 77
CC(C)(C)n1nnnc1C(c1ccncc1)N1CCCCCC1 (configuration not stated)	CYP2C19 inh 83.1, CYP2C9 inh 73.4
CCc1cc(=O)oc2cc(C)c(CN3CCCC3)c(O)c12	none
COc1cccc(OCC(=O)Nc2ccc(OC)c(OC)c2)c1	CYP2C19 inh 50.8
Cc1nc(-c2ccccc2)sc1-c1nc(-c2ccncc2)ncc1S(=O)(=O)c1ccccc1	CYP2C19 inh 93.3, CYP2C9 inh 95.9
COc1ccc(-c2nn(-c3ccccc3)cc2C(=O)Nc2nccs2)cc1	CYP2C9 inh 51.8
CCOC(=O)C1=C(c2ccccc2)NC(=O)NC1c1ccc(OCC#N)c(OC)c1 (configuration not stated)	none
Cc1ccc2c(c1)c(-c1ccccc1)nc1nncn12	none
Cc1ccc(C)c2[nH]c(=O)c(C(c3nnnn3Cc3ccccc3)N3CCc4ccccc4C3)cc12 (configuration not stated)	CYP2C19 inh 85, CYP2C9 inh 73
COc1ccc(N2C(=O)CSC2c2ccc3c(c2)OCO3)c(OC)c1 (configuration not stated)	CYP2C19 inh 84.0
COc1ccc(C2c3c(oc4c(C)cc(C)cc4c3=O)C(=O)N2Cc2cccnc2)cc1OC (configuration not stated)	none
COc1ccc(S(=O)(=O)Cc2ccc(C(=O)NC3CC3)o2)cc1	CYP2C9 act 2.2
COc1cc(/C=N/N2C(=O)c3ccccc3NC2(C)c2cccc([N+](=O)[O-])c2)cc(Br)c1O (configuration not stated)	CYP2C19 inh 50.0, CYP2C9 inh 92.1
CCn1c(COc2ccccc2C)nnc1SCC(=O)Nc1ccc2c(c1)OCCO2	none
CCN(CC(=O)Nc1ccc2c(c1)OCCO2)S(=O)(=O)c1cccs1	CYP2C19 inh 62, CYP2C9 inh 85
CCn1c(-c2cc3c(C(F)(F)F)nn(C)c3s2)n[nH]c1=S	none (no result: CD11b adhes inh, CD11b adhes enh)
Cc1cccc(C)c1NC(=O)N1CCC(N2CCCCC2)CC1	none (no result: CD11b adhes inh, CD11b adhes enh)
CCOC(=O)C1=C(CSc2nc(C)ccc2C#N)OC(N)=C(C#N)C1c1cccc(OC)c1OC (configuration not stated)	CYP2C19 inh 96.8, CYP2C9 inh 96.8
CCOc1cc(C)nc(N2CCN(C3CCCCC3)CC2)n1	CYP2C19 inh 62.2
COc1ccc(CNC(=S)NC2CCCC2)cc1	none (no result: CYP2C9 act, CYP2C19 inh, CYP2C19 act, CYP2C9 inh)
O=C(c1cc(S(=O)(=O)N2CCOCC2)ccc1F)N1CCN(Cc2ccccc2)CC1	CYP2C19 inh 75.0
COc1ccccc1/C=C/C=N/N1CCN(Cc2cccc3ccccc23)CC1	none
CCC(Oc1ccccc1)C(=O)Nc1nc2ccccc2[nH]1 (configuration not stated)	CYP2C9 inh 52
O=C(C1CCCN(S(=O)(=O)c2cccc3cccnc23)C1)N1CCN(c2ccc(F)cc2)CC1 (configuration not stated)	CYP2C19 inh 61
Cc1ccc(C(=O)CSc2nc3ccccc3c(=O)[nH]2)cc1	CYP2C9 inh 74.6
CCOC(=O)N1CCC(NC(=O)CCc2c(C)nc3c(c(C)nn3C(C)(C)C)c2C)CC1	CYP2C19 inh 63.6, CYP2C9 inh 82.5
CC(C)(C)Sc1nc(O)cc(=O)[nH]1	none
O=C(NCc1ccco1)c1cc(S(=O)(=O)N2CCCc3ccccc32)ccc1Cl	CYP2C19 inh 81
COc1ccccc1NS(=O)(=O)c1ccc(Br)s1	CYP2C19 inh 91.5
O=C(C(Cc1ccccc1)n1cccc1)N1CCCCCC1 (configuration not stated)	CYP2C19 inh 69
COc1ccccc1N(CC(=O)NCCSC(C)(C)C)S(C)(=O)=O	none
Cc1nc2nc(C)c(CCC(=O)O)c(C)n2n1	none
CCN1CCN(C(=O)c2cc3nc(-c4ccccc4)cc(C(F)(F)F)n3n2)CC1	none

Screening results: PubChem BioAssay, Sanford-Burnham Center for Chemical Genomics
